These results are taken from PubChem BioAssay.

Unmarked numbers belong to inactive results. The source made the active and inactive calls. Rule as the data show it: active = inhibition above about 33%; inactive = the rest.

The nature of this assay: compounds suppressing VP16-driven luciferase signal – cell-based, luminescence, high throughput, counter-screen for LRH-1 inverse agonist project (AID 651615). The conditions noted are these: Gal4-VP16 luciferase reporter cells, at 3.6 µM, hits give high values.
In the case of `Cc1sc2ncnc(NCCc3ccc(S(N)(=O)=O)cc3)c2c1C`, the inhibition is 50% (active). In the case of `O=C(COc1ccc(S(=O)(=O)N2CCCC2)cc1Cl)Nc1ccc2c(c1)OCO2`, the inhibition was -9.34%. Under `CCOC(=O)c1ccc(N=Cc2cnc(N)nc2N)cc1` stands 3.32%. Under `CCN(CC)c1nc(C)c(C(C)=O)cc1C#N` stands 12%. Under `COc1ccc2c(c1)C1C=CCC1C(c1cc3c(cc1Br)OCO3)N2` (stereo not given) stands -14.3%. `CCn1c(=O)oc2cc(NC(=O)CCl)ccc21`: the inhibition was -54.9%. Under `COc1ccc(-c2cc(C(F)F)n3ncc(C(=O)N4CCc5ccccc5C4)c3n2)cc1` stands -2.06%; under `Oc1c(Cl)cc(CN2CCOCC2)c2cccnc12`, -5.55%; under `C=CC(=O)Nc1cccc(Oc2ncnc3[nH]cc(-c4cnc5ccccc5c4)c23)c1`, 18.2%. `NC(=O)CC[C@H](NC(=O)c1ccc(F)cc1)C(=O)OCC(=O)Nc1ccc(N2CCOCC2)cc1`: the inhibition is -8.19%.

Take `COc1cc(-c2cc(C(=O)NCc3ccc(S(N)(=O)=O)cc3)c3ccccc3n2)cc(OC)c1OC`: the inhibition is -26.4%. For the molecule `COCCn1c(SCC(=O)Nc2ccc(NC(C)=O)cc2)nc2ccccc2c1=O`, the inhibition was 2.35%. As to `O=[N+]([O-])c1ccc(N2CCCC2)nc1N1CCCC1`, the inhibition is -3.67%. Under `O=C(NC1CCCC(C(F)(F)F)C1)c1ccc([N+](=O)[O-])o1` (stereo not given) stands -1.15%; under `O=C1CC(c2ccc3c(c2)OCCO3)Oc2ccc([N+](=O)[O-])cc21` (stereo not given), -35.3%; under `COc1ccc(CNC(=O)O[C@@H]2C[C@H]3C(=O)N(c4ccccc4)C(=O)[C@H]3[C@@]3(CN(S(=O)(=O)c4ccc(C)cc4)C[C@H]3C)[C@@H]2O)cc1OC`, 8.56%. Under `Cn1c(=O)oc2cc(NC(=O)CCl)ccc21` stands -65.2%; under `CNc1c2cccc(C)c2nc2c(C(=O)NCCN(C)C)cccc12`, 74.7% (active); under `COc1ccc(OC)c(NS(=O)(=O)c2ccc(SC)cc2)c1`, 14.8%. `COCCn1c(SCC(=O)Nc2ccc(C(C)=O)cc2)nnc1-c1ccco1`: the inhibition is -1.99%.

For `O=C(Nc1ccc(S(=O)(=O)N2CCOCC2)cc1)c1cccc([N+](=O)[O-])c1`, the inhibition was -5.35%. Under `CN1CCN(C2=C(Cl)C(=O)N(c3ccc(Cl)c(Cl)c3)C2=O)CC1` stands -5.07%.

Consider `O=C(CSc1ncnc2c1cnn2-c1ccccc1)Nc1ccc2c(c1)OCO2`, for which the inhibition is -7.58%.

With `CCn1c(=O)[nH]c(=O)c2c(N)c(C(=O)c3cc(F)ccc3F)sc21`, the inhibition is 10.3%. `CCc1nc(SCC(=O)N2CCc3cc(OC)c(OC)cc3C2)c(C#N)cc1C`: the inhibition was 1.24%.

For the molecule `O=C(c1ccccc1)N(NC(=O)C(O)(c1ccccc1)c1ccccc1)c1cccc(F)c1`, the inhibition was 30.2%. With `COc1ccc(NS(=O)(=O)c2ccc(-c3coc(C)n3)cc2)cc1OC`, the inhibition is 51.4% (active). `CCOC(=O)CCCc1ccc(/C(C)=N/NC(N)=S)cc1`: the inhibition was 26.4%. Under `COc1ccc(C2=NS(=O)(=O)N(C)C(C(=O)N3CCc4ccccc4C3)=C2)cc1OC` stands 24.2%; under `COc1ccc(NC(=O)CSc2nnc3ccc(-c4cccnc4)nn23)cc1OC`, -8.78%; under `O=c1cc(C2CCCCC2)[nH]c(=O)[nH]1`, 2.19%. Under `Cc1ccc(-c2nn3c(C)nnc3s2)cc1NC(=O)c1cccs1` stands -15.2%; under `Cc1cc(O)c(/C=N/Nc2cccc(Cl)c2)c(=O)o1`, 56% (active); under `COc1ccc(C2(C)NC(=O)N(CC(=O)Nc3ccc(C)cc3Br)C2=O)cc1OC` (stereo not given), 0.45%.

Take `COc1ccc(CCNC(=O)c2ccc(CSc3ccc(Cl)cc3)o2)cc1OC`: the inhibition is 30.3%.

On to `COc1cc2c(cc1OC)-c1c(OC)c(OC)cc3ccnc(c13)C2=O`, for which the inhibition is 25.4%.

For `COc1cc(N)c2ncccc2c1Cl`, the inhibition is 10.7%. As for `N#CCc1ccc(OCCCN2CCC(C(O)(c3ccccc3)c3ccccc3)CC2)cc1`, the inhibition is 12.4%. Under `CCn1c(SCC(=O)Nc2ccc(Cl)cc2)nnc1C1CC1` stands 6.77%; under `Cc1cc(C(=O)CSc2nnnn2-c2ccccc2)c(C)n1-c1ccc2c(c1)OCO2`, 27.6%.

For orientation: inhibition means the drop in the measured response relative to a control, in per cent.
